Where “and” joins values, the source holds several entries; their conditions need not be identical. Identical values can stand only once. In all, about 290,000 compounds went through this assay and about 3,500 (1.2%) were called active.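 The calls were made as follows: active = inhibition above the campaign mean inhibition over all tested compounds plus 3 SD (cut at about 28% in these data); inactive = the rest.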 Only a selection was taken, and actives are over-represented in it overall.
system: M18 aspartyl aminopeptidase (Plasmodium falciparum 3D7); assay: inhibition of P. falciparum M18 aminopeptidase – biochemical, QFRET, recombinant enzyme, primary screen (AID 1822); conditions: recombinant PfM18AAP, H-Glu-NHMec fluorogenic cleavage; at 7.35 µM; active compounds read high;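 also: 0% = plate median of test compound wells and 100% = 2 mM ZnCl2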

inhibition, active:
O=C(Nc1cccc([N+](=O)[O-])c1)Nn1cnnc1 77.4%
CCN(CC)c1ccc(/C=N/Nc2nc(C)cc(C)n2)c(O)c1 50.9%
COc1cc(/C=N\Nc2ccc([N+](=O)[O-])cn2)ccc1OCC(=O)O 43.1%
ClC1(Cl)CC1CSc1ncn[nH]1 (stereo not given) 34.4%
O=C(COc1ccccc1Cl)Nn1cnnc1 31%
O=C1C=CC(=O)N1c1ccc(N2CCCCC2)cc1 35.3%
Cc1csc(NC(=O)NC2(C(F)(F)F)Oc3ccccc3O2)n1 70.8%
O=C(NNC(=O)c1ccco1)Nc1ccccc1 48.6%

inhibition, inactive:
S=C(NCCc1ccccc1)N1CCCCC1 -5.18%
Cc1cc(C)nc(-n2nc(C)cc2NC(=O)c2ccc(Br)o2)n1 -3.58%
COc1ccc(C2C3=C(CCCC3=O)N(CC(=O)O)C3=C2C(=O)CCC3)cc1 5.23%
N=c1c2c3c(sc2ncn1N)CCCCC3 -3.67%
O=C(CCN1C(=O)/C(=C/c2cccs2)SC1=S)NNC(=O)c1cccc(O)c1 -2.41%
COc1ccccc1N1CCN(/N=C/c2ccc(O)cc2O)CC1 9.99%
Cc1cccn2c(=O)c3cc(C(=O)NCC4CCCO4)c(=N)n(Cc4ccc(F)cc4)c3nc12 (stereo not given) 5.3%
CCc1nn(CCCN2CCN(c3cccc(Cl)c3)CC2)c(=O)n1CCOc1ccccc1 8.14% and 7.54%
N#Cc1c(-c2ccccc2)nc(SCc2cccc(C(F)(F)F)c2)[nH]c1=O 0.63%
C#CCOc1ccc(/C=C2/C(=O)NN(c3ccccc3)C2=O)cc1OC 22%
Cc1c(/C=N\NC(=O)c2cc3ccccc3o2)c2ccccc2n1C 0.69%
CC1CCC2(CC1)NC(=O)N(Cc1nnc(-c3cccs3)o1)C2=O (stereo not given) -3.12%
Cc1csc(=NC(=O)c2ccccc2)n1CCO 4.05%
CC(C)(C)SCCSC1=CC(=O)CC(c2ccccc2)C1 (stereo not given) -7.92%
COc1ccc(OC)c2sc(NC(=O)C3COc4ccccc4O3)nc12 (stereo not given) -7.49%
CCOC(=O)c1sc(/N=C/C2=C(O)CC(C)(C)CC2=O)c(C(=O)OCC)c1C -7.73%
CC(C)N1CCC(N2CCN(Cc3cccnc3)CC2CCO)CC1 (stereo not given) 4.35%
O=c1cc(Cl)c2ccccc2n1-c1ccccc1 1.05%
COc1cc(N2C(=O)CSC2=S)cc(OC)c1OC 6.36%
COc1ccc(Cl)cc1S(=O)(=O)N1CCN(CC(=O)C(C)(C)C)CC1 -1.35%
O=C(CN1CCN(c2cccc(Cl)c2)CC1)Nc1ccc(S(=O)(=O)N2CCOCC2)cc1 -3.74%
C=CCSc1nc2c(c(=O)[nH]c(=O)n2C)n1Cc1ccccc1 -7.79%
CCOC(=O)[C@H]1[C@H]2COc3cc(OC)ccc3[C@@H]2N2C(=O)N(c3ccc(Br)cc3)C(=O)[C@@]12C 8.12%
CCOC(=O)C1CCCN(S(=O)(=O)c2ccc3c(c2)C(C)(C)C(=O)N3C)C1 (stereo not given) 7.85%
Cc1ccc(-c2noc(CN3CCN(Cc4ccccc4)CC3)n2)cc1 -2.79%
CCOc1ccc(/C=N\NC(=O)c2c(C)nc3cc(C)ccn23)cc1 -0.74%
Cc1ccccc1CN1CCC(C(=O)Nc2ccc(Oc3cccnc3)cc2)CC1 0.98%
CN(C)c1ccc(-c2nnc(-c3cccnc3)o2)cc1 10.3%
COc1ccc(C(=O)NC(C)Cn2nc(C)cc2C)cc1OC1CCN(C(C)=O)CC1 (stereo not given) 2.44%
Oc1ccc(Br)cc1C=Nc1ccc2[nH]ncc2c1 4.29%
O=C1CC(c2ccccc2)=NN1c1ccc([N+](=O)[O-])cc1 0.8%
CC(=O)Nc1cccc(C(=O)Nc2nc(C)cs2)c1 -10.2%
COc1ccc(NC(=O)C2CCN(S(=O)(=O)c3ccc4[nH]c(=O)oc4c3)CC2)c(OC)c1 2.9%
O=C(Nc1cccnc1Cl)c1cc(-c2cccc(Cl)c2)on1 -1.19%
O=c1[nH]c2c(c(=O)n1Cc1ccccc1)CCC2 -7.19%
O=C1CCN(CCc2ccccc2)CCN1CCOc1ccccc1 1.32%
O=C(NC(=S)N1CCCCC1c1cccnc1)c1ccccc1 (stereo not given) 4.53%

Reference: PubChem BioAssay AID1822 (The Scripps Research Institute Molecular Screening Center, 2009)
